# From PubChem BioAssay
# Rab9 promoter act: activates the Rab9 promoter; Potency, µM (highest dose often 9.22 µM), inactives show at the highest dose activation, negative = inhibition, actives largely listed as activators; 320,000 compounds, 2.8% hits; AID 485297; Huh7 Rab9 promoter-luciferase reporter, luminescence, 24 h; also: % of control where 0% means no effect; nearly all actives have a fitted effect of over 60% in size
#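 Using Huh7 cells stably transfected with Rab9 promoter–luciferase, compounds were incubated 24 h at 37 °C, 5% CO2; luciferase luminescence was read 10 min after reagent addition.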
# KinaseGlo FLuc: blocks Kinase-Glo luciferase, a counter-screen artifact; Q27757; Kinase-Glo luciferase, ATP luminescence, 8 min; Potency, µM (highest dose often 38.3 µM), for the others: at the top dose activity change, negative = inhibition, hits mostly inhibitors; 200,000 compounds, 0.28% hits; AID 1379; also: % is scaled to controls: 0 for no effect and ±100 for the full control effect; nearly all actives have a fitted effect of over 60% in size
#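 Substrate mix (final 50 mM imidazole pH 7.2, 50 mM KCl, 7 mM MgCl2, 10 uM ATP, 0.01% Tween 20, 0.05% BSA) plus pin-tool compound, then Kinase-Glo detection mix; 8 min ambient, luminescence read.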
# FLuc modulator: firefly luciferase modulation, counter-screen for miR-21 project. P08659. purified FLuc, Km substrates, luminescence inhibition. Potency, µM (doses to about 57.5 µM), for the others: at the highest dose activity change, negative = inhibition, actives largely listed as inhibitors. 360,000 compounds, 6.9% hits;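 also: plate controls were vehicle for no effect and reference inhibitor for full effect; nearly all actives have a fitted effect of over 55% in size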
# Target sequence (P08659 whole entry, looked up): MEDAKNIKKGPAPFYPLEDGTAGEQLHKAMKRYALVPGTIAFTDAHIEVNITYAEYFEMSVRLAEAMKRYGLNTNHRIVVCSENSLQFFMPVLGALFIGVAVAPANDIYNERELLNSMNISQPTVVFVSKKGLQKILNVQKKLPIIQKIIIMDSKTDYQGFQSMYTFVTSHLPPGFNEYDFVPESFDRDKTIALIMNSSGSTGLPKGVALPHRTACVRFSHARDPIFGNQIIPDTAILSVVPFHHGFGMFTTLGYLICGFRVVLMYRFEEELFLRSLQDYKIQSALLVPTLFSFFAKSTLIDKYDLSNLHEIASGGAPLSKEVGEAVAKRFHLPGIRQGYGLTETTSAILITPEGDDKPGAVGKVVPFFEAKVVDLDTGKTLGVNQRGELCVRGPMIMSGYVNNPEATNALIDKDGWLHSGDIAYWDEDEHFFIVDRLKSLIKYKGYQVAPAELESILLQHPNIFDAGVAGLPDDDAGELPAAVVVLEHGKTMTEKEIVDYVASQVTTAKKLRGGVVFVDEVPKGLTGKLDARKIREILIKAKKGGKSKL
#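 Purified P. pyralis luciferase, 10 nM final, with Km-level 10 uM D-luciferin and 10 uM ATP in 50 mM Tris acetate pH 7.5, 10 mM Mg acetate, 0.01% Tween-20, 0.05% BSA; 6-point qHTS titration about 60 µM downward; luminescence read.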
# ELG1 genotoxic: genotoxicity induction in ELG1-luciferase HEK293T cells. Potency, µM (doses to about 46 µM), without a hit: at the highest dose activity change, positive = activation, most hits filed as activators. AID 504466. 330,000 compounds, 1.3% hits. HEK293T ELG1-luciferase reporter, luminescence, 16 h; also: % of control where 0% means no effect; nearly all actives have a fitted effect of over 60% in size
#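 HEK293T cells expressing luciferase-tagged ELG1 were treated with compound or DMSO for 16 hr at 37°C. Luciferase activity was then read after 30 min with ONE-Glo at room temperature; rising signal flags genetic stress.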
# SMN2 splice enh: increases expression of the SMN2 splice variant; HEK293 SMN2-luciferase splicing reporter, luminescence, 30-36 h; Potency, µM (doses to about 46.1 µM), for the others: at the top dose activity change, positive = activation, actives largely listed as activators; 210,000 compounds, 2.8% hits; AID 1458; also: % of control where 0% means no effect; nearly all actives have a fitted effect of over 55% in size
#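 HEK293 cells carry an SMN2 […]–luciferase reporter in which exon 7 inclusion puts luciferase in frame. Cells were plated 10-12 h before compound addition, then incubated 30-36 h at 37C. ONE-Glo luminescence was read; sodium butyrate at 4.5 mM final served as control.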
# NPC1 promoter act: NPC1 promoter activation. Huh7 NPC1 promoter luciferase reporter, 24 h. Potency, µM (highest dose often 9.22 µM), for the others: at the top dose activation, usual class: activators. 320,000 compounds, 2.4% hits; also: % of control where 0% means no effect; nearly all actives have a fitted effect of over 60% in size
#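 Huh7 cells stably carrying NPC1 promoter–luciferase, plated in Opti-MEM with 10% FBS for 2 h, were exposed to compound in DMSO for 24 h at 37 °C; luciferase reagent was added for 10 min and luminescence read.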
# * = called active by the depositor; ? = inconclusive; / = no result shown; [ ] = another dose, or the depositor's remark. Shown are actives, neighbours in structure and some others; about 7.3% of the full set was active somewhere. Calls follow the shape of the dose curve; as a rule, active = well fitted curve in the direction sought with a large enough effect; inconclusive = small, poorly fitted or top-dose-only effect, or another doubt; inactive = no such curve, though single readings can be large; an effect the other way counts as inactive or inconclusive. Potency is read from the fitted curve at half-maximal effect.
SMILES,Rab9 promoter act,KinaseGlo FLuc,FLuc modulator,ELG1 genotoxic,SMN2 splice enh,NPC1 promoter act
COc1ccc2nc(NC(=O)CN3CCN(C)CC3)sc2c1,-3%,-1%,?,10%,-11%,1%
COc1ccc(Cl)cc1Nc1nc(N)c2ccccc2n1,20%,/,17µM*,4%,/,?
COc1ccc(/C=N/OC(=O)Nc2ccccc2)cc1[N+](=O)[O-],23%,6%,15µM*,12%,20%,6%
COc1ccc(NC(=O)c2onc(C)c2Cl)cc1OC,14%,4%,?,7%,-6%,6%
Nc1cccc(-c2nc3cc(S(=O)(=O)c4ccc5oc(-c6cccc(N)c6)nc5c4)ccc3o2)c1,-7%,-2%,0%,5%,-41%,-18%
Cc1ccc(C(=O)NN2C(=O)/C(=C/c3cn(C)c4ccccc34)SC2=S)cc1,8%,1%,?,-4%,10%,14%
CCn1c(SCC(=O)Nc2ccccc2C(=O)OC)nnc1-c1ccc(N)cc1,2%,-1%,3%,0%,-19%,0%
O=C(N/N=C/c1cccc(NC(=O)c2ccc(Cl)cc2)c1)c1cccc(O)c1,2.8µM*,/,1.9µM*,-3%,/,1.3µM*
O=C(Nc1cccc(S(=O)(=O)N2CCCCC2)c1)c1ccco1,4%,/,-4%,-3%,/,-2%
CO/N=C/CC(=O)c1ccc(-c2ccccc2)cc1,12%,-3%,?,11%,12%,-4%
COc1ccc(Nc2ncnc3c2cnn3-c2ccc(C)cc2)cc1Cl,/,/,24µM*,/,/,/
CC(C)CN(CC(C)C)c1nc(-c2ccc(Cl)cc2)nc2ccccc12,/,/,-1%,/,2%,/
CCc1ccc(S(=O)(=O)Nc2cccc(-c3ccc(N4CCOCC4)nn3)c2)cc1,/,/,8.5µM*,/,/,/
COc1ccccc1Oc1ccc2c(c1)C(=O)N(c1ccccc1)C2=O,1%,0%,9.5µM*,-1%,-15%,-6%
c1ccc(-c2noc(CSc3nc4ccccc4o3)n2)cc1,7%,/,?,1%,/,4%
Cc1ccc(/C=C/C2=NN(C)C(=O)CC2)cc1,0.89µM*,?,6.7µM*,?,11µM*,3.5µM*
CCN(CC)C(=O)CSc1ncccc1-c1nc2ccccc2[nH]1,1%,1%,24µM*,5%,/,1%
CCCCOc1ccc(CSCCN=C(N)N)cc1,-13%,0%,21µM*,15µM*,/,-15%
CC1=C(C(=O)Nc2cccnc2)C(c2ccc(F)cc2)n2nc(-c3cccc(C)c3)nc2N1 (configuration not stated),/,/,2%,/,-7%,/
COc1ccc(C(=O)c2coc3ccc(OC(C)=O)cc23)cc1,15%,/,9.5µM*,?,/,?
CCOc1ccc(NC(=O)CNC(=O)Cc2ccccc2)cc1,2%,/,5%,2%,/,1%
Cc1nnsc1C(=O)N/N=C/c1c(F)cccc1Cl,12%,-4%,-1%,1%,2%,2%
CC(=O)c1c(C)nc(-c2cccc([N+](=O)[O-])c2)n1O,-3%,-4%,-4%,-2%,-12%,-6%
C=CCn1c(=O)/c(=C/c2ccc(F)cc2)s/c1=C(\C#N)c1nnc2n1CCCCC2,2%,/,1%,-5%,/,1%
c1ccc(CSc2nnc(-c3cccnc3)o2)cc1,?,-2%,?,?,?,?
Cc1ccc(NC(=O)CSCc2ccco2)cc1,4µM*,-2%,15µM*,?,13µM*,?
CN1CCN(c2nc(-c3cc4ccccc4o3)cs2)CC1,?,-1%,4.8µM*,?,13µM*,?
CC(C)(C)c1ccc(S(=O)(=O)NCC(=O)Nc2ccc(-c3nc4ccccc4s3)cc2)cc1,27%,-4%,?,?,11µM*,-2%
